# Measured values from PubChem BioAssay (NCATS).
# A number with no mark means an inactive call. Calls follow the shape of the dose curve; as a rule, active = well fitted curve in the direction sought with a large enough effect; inconclusive = small, poorly fitted or top-dose-only effect, or another doubt; inactive = no such curve, though single readings can be large or run the other way.
# Biological target: Hexokinase-4 (Homo sapiens) + Glucokinase regulatory protein (Homo sapiens) (UniProt P35557+Q14397)
# Experiment: qHTS assay for inhibitors of recombinant human GCK-GKRP interaction: HTRF assay (AID 743207);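 also: 0% = DMSO with GCK present and -100% = DMSO wells lacking GCK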
# Conditions: recombinant GCK-GKRP HTRF binding, 60 min, with sorbitol-6-phosphate; series mostly up to 57.5 µM; activity change, negative = inhibition: at the top concentration
# Source text: Glucokinase (GCK) is a glucose sensor in hepatocytes and pancreatic beta-cells. Hepatic GCK is regulated by glucokinase regulatory protein (GKRP), which is predominantly localized to the liver. GKRP binds to GCK inhibiting its activity in the fasting state while in the presence of glucose the GKRP is displaced. There is an additional layer of regulation by fructose 1-phosphate and fructose 6-phosphate, which inhibit and enhance the GCK-GKRP interaction, respectively. GCK plays a role in glucose homeostasis and there is an interest in the development of strategies to activate GCK to lower blood glucose levels in type 2 diabetes. To date the majority of effort has focused on direct activation of GCK and the assays developed herein look to activate GCK by inhibiting its binding to GKRP. A compound that inhibits the interaction of GCK with GKRP could be important for the treatment of diabetes and can also be used as a tool compound to further elucidate GCK-GKRP biology. To that end, we have developed an HTS biochemical assay using HTRF technology for to interrogate the GCK-GKRP interaction. This assay was screened against a small compound library to look for modulators of activity.
# 3 uL of 5 nM GST-GCK and 5 nM FLAG-GKRP proteins with 2 uM S6P (columns 1-2, 4-48; Millipore, Billerica, MA) are dispensed into Greiner, white solid-bottom 1536-well assay plates; columns 3 receive buffer without GCK as a control for maximum inhibition. Buffer contains 2 mM MgCl2, 25 mM KCl, 25 mM Hepes, 1 mM DTT, 0.1% Tween 20 and 0.025% BSA and the pH was adjusted to 7.1. Compounds (23 nL) are then transferred via Kalypsys pin tool equipped with 1536-pin array (10 nL slotted pins, V&P Scientific, San Diego, CA). The library compounds are in columns 5-48 and columns 1-4 serve as controls with DMSO in columns 1 and 3 and 26 mM 1:1.5 fold serial of gluckokinase activator (GKA-EMD) in column 2 and 26 mM of the glucokinase activator (GKA-EMD) in column 4. Following addition of compound, 1 uL of detection antibodies (anti-Flag XL 665 and anti-GST K in reconstitution buffer from Cisbio, Bedford, MA; 0.7 ng/well and 0.0945 ng/well, respectively) is added, and the mixture is allowed to equilibrate for 60 minutes at room temperature. Data are normalized to DMSO-treated control columns with (maximum signal) and without (minimum signal) enzyme. Plates were read on an Envision plate reader (PerkinElmer, Shelton, CT, USA) with excitation at 320 nm and dual-wavelength detection at the Fret donor wavelength (615 nm) and the FRET acceptor wavelength (665 nm).
# Sequence of Hexokinase-4 (Homo sapiens) + Glucokinase regulatory protein (Homo sapiens) (P35557 whole entry, looked up): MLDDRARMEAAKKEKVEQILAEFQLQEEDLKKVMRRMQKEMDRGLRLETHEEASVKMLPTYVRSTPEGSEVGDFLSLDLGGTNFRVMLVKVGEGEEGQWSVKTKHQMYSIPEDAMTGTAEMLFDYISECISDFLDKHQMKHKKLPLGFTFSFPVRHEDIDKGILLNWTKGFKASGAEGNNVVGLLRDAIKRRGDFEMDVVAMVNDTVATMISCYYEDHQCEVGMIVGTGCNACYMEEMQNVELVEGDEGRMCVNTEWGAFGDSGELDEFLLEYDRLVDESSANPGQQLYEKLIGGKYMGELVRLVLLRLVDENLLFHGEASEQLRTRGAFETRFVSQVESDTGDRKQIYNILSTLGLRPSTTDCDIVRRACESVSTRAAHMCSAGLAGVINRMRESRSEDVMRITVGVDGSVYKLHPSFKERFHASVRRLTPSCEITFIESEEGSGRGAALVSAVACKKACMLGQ
# Sequence of Hexokinase-4 (Homo sapiens) + Glucokinase regulatory protein (Homo sapiens) (Q14397 whole entry, looked up): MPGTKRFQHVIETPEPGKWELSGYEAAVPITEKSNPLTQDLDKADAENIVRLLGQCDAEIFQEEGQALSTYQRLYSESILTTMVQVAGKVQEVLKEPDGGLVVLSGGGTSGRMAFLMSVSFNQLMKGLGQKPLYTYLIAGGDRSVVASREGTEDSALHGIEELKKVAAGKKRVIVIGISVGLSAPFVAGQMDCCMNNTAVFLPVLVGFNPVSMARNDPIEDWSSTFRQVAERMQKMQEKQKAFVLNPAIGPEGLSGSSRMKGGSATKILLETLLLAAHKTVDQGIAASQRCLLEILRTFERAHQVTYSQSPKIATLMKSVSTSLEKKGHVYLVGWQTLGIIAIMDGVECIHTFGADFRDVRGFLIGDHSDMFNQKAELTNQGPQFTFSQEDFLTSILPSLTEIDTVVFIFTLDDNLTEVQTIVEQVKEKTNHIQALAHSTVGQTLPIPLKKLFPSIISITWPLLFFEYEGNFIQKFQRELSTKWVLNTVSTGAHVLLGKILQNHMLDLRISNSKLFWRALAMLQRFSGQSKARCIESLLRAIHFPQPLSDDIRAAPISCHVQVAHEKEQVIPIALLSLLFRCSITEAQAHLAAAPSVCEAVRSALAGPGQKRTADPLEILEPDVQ
row,Compound,"activity change, negative = inhibition [%]"
1,NC1CONC1=O (stereo not given),-0.127
2,CCCCCCN(CCCCCC)C(=O)Cc1c(-c2ccc(F)cc2)[nH]c2ccccc12,3.32
3,CCCOC(=O)c1c(-c2ccccc2)nc(CC)c(C(=O)SCC)c1CCC,-1.97
4,CCC1(O)CC2CN(CCc3c([nH]c4ccccc34)[C@@](C(=O)OC)(c3cc4c(cc3OC)N(C=O)C3[C@]45CCN4CC=C[C@@](CC)([C@@H](OC(C)=O)[C@]3(O)C(=O)OC)[C@H]45)C2)C1 (stereo not given in full),0.672
5,N#Cc1cc2nc(O)c(O)nc2cc1[N+](=O)[O-],-10.7
6,O=C1Nc2ccc(I)cc2/C1=C/c1cc(Br)c(O)c(Br)c1,-15.1
7,C=CC1(C)CC(=O)C2(O)C(C)(O1)C(OC(C)=O)C(O)C1C(C)(C)CCC(O)C12C (stereo not given),12.5
8,c1ccc(C(NCCNC(c2ccccc2)c2ccccc2)c2ccccc2)cc1,-7.57
9,N[C@H](C(=O)O)[C@H]1C[C@@H]1C(=O)O,0.822
10,CNc1cc(NS(=O)(=O)c2ccc(N)cc2)nc(NC)n1,1.18
11,NC1CCN(O)C1=O (stereo not given),4.43
12,CCC(=O)N1CCN(C(=O)c2ccccc2)CC1,0.0503
13,COC(=O)C(N)Cc1ccc(Cl)cc1 (stereo not given),6.77
14,Cn1ccnc1,0.128
15,COc1ccccc1N1CCN(CCCCNC(=O)c2ccc3ccccc3c2)CC1,-12.1
16,CC1C(=O)N(C)C(=O)c2nc[nH]c21 (stereo not given),1.46
17,COC(=O)[C@H](NC(=O)c1cc(-c2ccccc2)nc2ccccc12)c1ccccc1,-20.4
18,OC[C@H]1O[C@@H](n2cnc3cncnc32)[C@H](O)[C@@H]1O,-2.61
19,COC(=O)C1=C(C)NC(C)=C([N+](=O)[O-])C1c1ccccc1C(F)(F)F (stereo not given),2.71
20,CN1CCc2cc(Cl)c(O)cc2[C@@H](c2ccccc2)C1,1.83

row,Compound,"activity change, negative = inhibition [%]"
1,CNCCNS(=O)(=O)c1cccc2cnccc12,7.62
2,CC[C@H](NC(=O)c1c(C)c(-c2ccccc2)nc2ccccc12)c1ccccc1,-0.502
3,CC(C)(C)c1cc(/C=C(\C#N)C(N)=S)cc(C(C)(C)C)c1O,0.786
4,NCC(O)c1ccc(O)c(O)c1 (stereo not given),-13.9
5,O=[N+]([O-])c1cccc2cn[nH]c12,4.99
6,C[C@H]1CC2C3CCC4=CC(=O)C=C[C@]4(C)[C@@]3(Cl)[C@@H](O)C[C@]2(C)[C@@]1(O)C(=O)CO (stereo not given in full),6.63
7,Clc1nccc2c1ccc1ccccc12,-4.02
8,N=C(N)SCCN,8.85
9,O=C(O)c1ccccc1Nc1ccccc1,3.25
10,CCCCCCCC/C=C\CCCCCCCC(=O)NCCc1ccc(O)c(O)c1,-20.6
11,Cc1cccc(C)c1OCC(N)C(C)C (stereo not given),7
12,Cc1ccc([N+](=O)[O-])cc1S(=O)(=O)N(C)C,-10.6
13,CC(N)=NCCCC[C@@H](N)C(=O)O,-9.69
14,CCCCCCCCCCCCCCSCC(=O)O,-4.1
15,O=C(OCCN1CCOCC1)C1(c2ccccc2)CCCCC1,5.52
16,CC1CCN=C(N)S1 (stereo not given),2.9
17,O=c1onc2cnc3ccccc3n12,-5.66
18,NC(=Nc1ccccc1)NC(=O)c1nc(Cl)c(N)nc1N,-10.2
19,CC1CNCCN1S(=O)(=O)c1cccc2cnccc12 (stereo not given),4.95
20,CC(C)C[C@H](NC(=O)C1OC1C(=O)O)C(=O)NCCCCN=C(N)N (stereo not given in full),-1.92
